NS3h inh CB = blocks HCV NS3 helicase binding to DNA. NS3h Cy5-dT15 DNA binding, fluorescence polarization. inhibition, % at 100 µM. actives 1.6% (n = 16,000);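 active = inhibition above the average over every tested compound plus 3 SD, cut at about 40% in these data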
Cy5 interf NS3h = enhances or quenches Cy5 fluorescence in NS3h assay; actives 6% (n = 16,000); fluorescence interference ratio at 100 µM; Cy5-dT15 DNA with NS3h, fluorescence interference; actives lie on both sides; signal over control mean, under 1 quenches; AID 720488;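 active = compound fluorescence over control fluorescence at most 0.8, a quencher, or at least a set upper limit, an enhancer; inactive = ratio between 0.8 and the set upper limit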
HCV NS3h conf = confirmation of hepatitis C virus NS3 helicase inhibitors; shares compounds with NS3h inh CB; NS3h binding to Cy5-dT15 DNA, fluorescence polarization; inhibition, % at 100 µM; actives 20% (n = 240);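 active = percent inhibition of 50% or more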
SSB FP counter = disrupts E. coli SSB binding to DNA in counter-screen | E. coli SSB binding Cy5-dT15, fluorescence polarization | actives 40% (n = 240) | inhibition, % at 100 µM | shares compounds with NS3h inh CB;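 active = inhibition of at least 50%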;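 note: displacers lower Cy5 polarization so higher inhibition means more SSB displaced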
Target sequence (P0AGE0 whole entry, looked up): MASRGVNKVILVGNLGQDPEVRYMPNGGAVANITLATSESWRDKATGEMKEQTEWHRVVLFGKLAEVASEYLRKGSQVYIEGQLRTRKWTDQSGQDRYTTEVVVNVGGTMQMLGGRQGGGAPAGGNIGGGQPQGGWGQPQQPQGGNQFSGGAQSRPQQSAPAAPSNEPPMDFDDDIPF
Cy5 SSB fluor CB = counter-screen for HCV NS3 helicase inhibitors: fluorescence interference | shares compounds with NS3h inh CB | fluorescence interference ratio at 100 µM | actives 8% (n = 240) | AID 720487 | Cy5-dT15/E. coli SSB fluorescence interference; actives lie on both sides;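 active = fluorescence interference ratio at or above 1.2, signal boosting, or at or below 0.8, signal quenching; inactive = ratio between 0.8 and 1.2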
Cy5 fluor confirm = Cy5 fluorescence interference, confirmation counter-screen; shares compounds with NS3h inh CB; Cy5-dT15 DNA/NS3h fluorescence interference counterscreen; AID 720489; actives 44% (n = 240); fluorescence interference ratio at 100 µM, hits read low;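 active = fluorescence interference ratio at or below 0.8 quencher or at or above a set limitenhancer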
Each line names hits and unclear results; the compound was inactive in the other large screens (follow-up assays come after a bar, where shown). Shown are actives, neighbours in structure and some others; about 6.8% of the full set was active somewhere.

COC(=O)C1=C(C)NC2=C(C(=O)c3ccccc32)C1c1ccc(F)cc1 (configuration not stated)	none
Cc1ccc(C(=O)O)cc1-n1c(C)ccc1C	NS3h inh CB 82, Cy5 interf NS3h 1.4 | HCV NS3h conf 89 | SSB FP counter 89 | Cy5 SSB fluor CB inactive | Cy5 fluor confirm inactive
O=C(Nc1c(C(=O)N2CCC(Cc3ccccc3)CC2)cnn1-c1ccccc1)c1cccc(F)c1	none
CC(=O)NS(=O)(=O)c1ccc(NS(=O)(=O)c2ccc(C)cc2)cc1	none
O=C(Nc1ccncc1)Nc1ccccn1	none
C=CCOc1ccccc1/C=C1/C(=O)ON=C1c1ccc(Cl)cc1	NS3h inh CB 53 | HCV NS3h conf inactive | SSB FP counter inactive | Cy5 SSB fluor CB inactive | Cy5 fluor confirm inactive
O=C1NC(=Nc2ccc(F)cc2)S/C1=C/c1ccccc1F	NS3h inh CB 112, Cy5 interf NS3h 1.7 | HCV NS3h conf inactive | SSB FP counter inactive | Cy5 SSB fluor CB inactive | Cy5 fluor confirm inactive
Cc1ccc(-n2c(-c3ccccc3F)nc3c(cnn3-c3ccccc3)c2=O)cc1	NS3h inh CB 41 | HCV NS3h conf inactive | SSB FP counter inactive | Cy5 SSB fluor CB inactive | Cy5 fluor confirm 0.77
Cc1ccc(C(=O)NC=C(C#N)C#N)cc1	none
COc1cccc(/C=C2/SC(=S)N(CC(=O)O)C2=O)c1O	none
COC(=O)c1c(C)oc2ccc(OC(=O)c3ccc([N+](=O)[O-])cc3)cc12	none
O=C1/C(=C/c2ccc(I)o2)SC(=S)N1c1cccc(C(F)(F)F)c1	none
COc1ccccc1CC(=O)Nc1nccs1	none
